A short description of assay [1]: Primary qHTS for inhibitors of SARS-S pseudo-typed particle cell entry (AID 1479145). For activity change, negative = inhibition: % is set by controls: 0 for no effect and ±100 for the full control effect. Note: nearly all actives have a fitted effect of over 45% in size. The settings on record: outcome: dose series up to 57.1 µM unless noted.
Assay [2] in a line: Primary qHTS for Huh7 cytotoxicity: counterscreen for inhibitors of MERS-S pseudotyped particle cell entry (AID 1479147). For activity change, negative = cytotoxicity: % is set by controls: 0 for no effect and ±100 for the full control effect. The settings on record: outcome: dose series up to 57.1 µM unless noted. On the technique in general: qHTS replaces the single test concentration by a dilution series.
Assay [3] is described as follows: Primary qHTS for inhibitors of MERS-S pseudo-typed particle cell entry (AID 1479149). Note: nearly all actives have a fitted effect of over 60% in size. To be noted: outcome: dose series up to 57.1 µM unless noted.
Assay [4] in a line: Primary qHTS for Vero E6 cytotoxicity: counterscreen for inhibitors of SARS-S pseudo-typed particle cell entry (AID 1479150). For activity change, negative = cytotoxicity: % is set by controls: 0 for no effect and ±100 for the full control effect. To be noted: outcome: dose series up to 57.1 µM unless noted.
Assay [5] in a line: Cytotoxicity counterscreen for inhibitors of SARS-CoV-2 cell entry (AID 1645845). For activity change, negative = cytotoxicity: % is set by controls: 0 for no effect and ±100 for the full control effect. Note: nearly all actives have a fitted effect of over 50% in size. The settings on record: outcome: dose series up to 57.1 µM unless noted. An outline of the steps:
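Counterscreen run in the same HEK293-ACE2 line as the pseudotyped-particle entry assay, without particles. Viability after 48 h at 37 C was read as ATP luminescence, scaled between cell-containing and cell-free wells.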
A general note: A counterscreen serves to expose hits that act by an unwanted route or on another target.

Assay [6] is described as follows: Primary qHTS to identify inhibitors of SARS-CoV-2 cell entry (AID 1645846). Note: nearly all actives have a fitted effect of over 45% in size. The settings on record: SARS-CoV-2 pseudovirus cell entry assay, luminescence; activity change, negative = inhibition: at 57.1 µM (top of the series) unless noted. The essentials: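 Luminescence readout (Bright-Glo luciferase) 48 h after pseudoparticle addition. HEK293-ACE2 cells, 1500/well; compound pre-incubation 1 h; Normalized to spike PP and bald PP.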

Molecules are shown by their SMILES. Records with an inconclusive call do not appear. Activity calls are given as the source filed them. Calls come from the whole dose curve.

Take `CN(C)/C(N)=N/C(=N)N`: the outcome in assay [1], in assay [2], in assay [3], in assay [4], in assay [5] and in assay [6] was “inactive [setting not given]” throughout.
Consider `CSCC[C@H](N)C(=O)O`, for which the Potency entry in assay [1], in assay [2], in assay [3], in assay [4], in assay [5] and in assay [6] was “inactive” in each case.
Consider `O=C1C(c2[nH]c3ccc(S(=O)(=O)O)cc3c2O)=Nc2ccc(S(=O)(=O)O)cc21`, for which the Potency entry in assay [1], in assay [2], in assay [3], in assay [4] and in assay [5] was “inactive” in each case. Further, the activity change, negative = inhibition in assay [6] was -23%.
With `O=C(O)[C@@H]1C(=CCO)O[C@@H]2CC(=O)N12`, the Potency result in assay [1], in assay [2], in assay [3], in assay [4], in assay [5] and in assay [6] was “inactive” in each case.
In the case of `C=CCN1CC[C@]23c4c5ccc(O)c4O[C@H]2[C@@H](OCCOCCOCCOCCOCCOCCOCCOC)CC[C@@]3(O)[C@H]1C5`, the Potency result in assay [1], in assay [2], in assay [3], in assay [4] and in assay [5] was “inactive” throughout. Also, the activity change, negative = inhibition in assay [6] is -22.8%.
With `OCCOCCOCCO`, the Potency entry in assay [1], in assay [2], in assay [3], in assay [4], in assay [5] and in assay [6] was “inactive” each time.
Turning to `COc1ccc(CC(C)(C)NC[C@H](O)c2cc(O)cc3c2OCC(=O)N3)cc1`, the Potency result in assay [1], in assay [2], in assay [3], in assay [4] and in assay [5] was “inactive” in each case. Moreover, the activity change, negative = inhibition in assay [6] came out at 2.79%.
In the case of `CCOC(=O)[C@H](CCc1ccccc1)N[C@H](C)C(=O)N1C2CCCCC2C[C@H]1C(=O)O` (some centres not stated), the Potency result in assay [1], in assay [2], in assay [3], in assay [4] and in assay [5] was “inactive” throughout. In assay [6], the activity change, negative = inhibition is -29.8%.
Turning to `CSCCNc1nc(SCCC(F)(F)F)nc2c1ncn2[C@@H]1O[C@H](COP(=O)(O)OP(=O)(O)C(Cl)(Cl)P(=O)(O)O)[C@@H](O)[C@H]1O`, the Potency result in assay [1], in assay [2], in assay [3], in assay [4] and in assay [5] was “inactive” in each case. In addition, in assay [6], the activity change, negative = inhibition was -28.8%.
For the compound `Cc1ccc(/C=C2\C(=O)C3(C)CCC2C3(C)C)cc1` (configuration not stated), the Potency result in assay [1], in assay [2], in assay [3], in assay [4], in assay [5] and in assay [6] was “inactive” throughout.
Turning to `O=S(=O)(O)Oc1ccc(C(c2ccc(OS(=O)(=O)O)cc2)c2ccccn2)cc1`, the Potency entry in assay [1], in assay [2], in assay [3], in assay [4], in assay [5] and in assay [6] was “inactive” each time.
In the case of `OC[C@H]1OC(O)C[C@@H](O)[C@@H]1O` (some centres not stated), the Potency entry in assay [1], in assay [2], in assay [3], in assay [4] and in assay [5] was “inactive” each time. In assay [6], the activity change, negative = inhibition is -11.1%.
For the compound `Cn1nnc(-c2ccc(-c3ccc(N4C[C@@H](CO)OC4=O)cc3F)cn2)n1`, the Potency result in assay [1], in assay [2], in assay [3], in assay [4], in assay [5] and in assay [6] was “inactive” throughout.
Regarding `Cn1cc(OCC(O)CNC(C)(C)C)c2ccccc2c1=O` (configuration not stated), the Potency result in assay [1], in assay [2], in assay [3], in assay [4] and in assay [5] was “inactive” in each case. Moreover, the activity change, negative = inhibition in assay [6] is -17.6%.
As for `COc1cc2c(cc1OC)[C@@H](Cc1cc(OC)c(OC)c(OC)c1)[N+](C)(CCCOC(=O)CC/C=C/CCC(=O)OCCC[N+]1(C)CCc3cc(OC)c(OC)cc3[C@H]1Cc1cc(OC)c(OC)c(OC)c1)CC2` (some centres not stated), the Potency entry in assay [1], in assay [2], in assay [3], in assay [4] and in assay [5] was “inactive” in each case. Also, the activity change, negative = inhibition in assay [6] was -24%.
Regarding `CC(C)[C@H](N)C(=O)O`, the Potency result in assay [1], in assay [2], in assay [3], in assay [4] and in assay [5] was “inactive” in each case. Also, the activity change, negative = inhibition in assay [6] was -17.8%.
Regarding `O=C(O)c1cc(O)c2c(c1)[O][Bi][O]2`, the activity change, negative = inhibition was -20% [at 0.573 µM] (inactive) in assay [1] and -27.2% [at 0.702 µM] in assay [6]. For the same compound, the activity change, negative = cytotoxicity in assay [2] was -1.24% [at 0.573 µM] (inactive). The values for the outcome in assay [3], in assay [4] and in assay [5] were “inactive [at 0.573 µM]”, “inactive [at 0.573 µM]” and “inactive [at 0.702 µM]”, respectively.
Turning to `Cc1cc(Nc2ncc(Cl)c(Nc3ccccc3S(=O)(=O)C(C)C)n2)c(OC(C)C)cc1C1CCNCC1`, the Potency entry in assay [1], in assay [2], in assay [3], in assay [4] and in assay [5] was “inactive” each time. Further, in assay [6], the activity change, negative = inhibition is -32%.
`CCCC(=O)O[C@]1(C(=O)COC(=O)CC)[C@@H](C)C[C@H]2[C@@H]3CCC4=CC(=O)C=C[C@]4(C)[C@@]3(F)[C@@H](O)C[C@@]21C`: the Potency result in assay [1], in assay [2], in assay [3], in assay [4], in assay [5] and in assay [6] was “inactive” each time.
As for `CC(=O)OCC1=C(C(=O)O)N2C(=O)[C@@H](NC(=O)CC#N)[C@H]2SC1`, the Potency entry in assay [1], in assay [2], in assay [3], in assay [4], in assay [5] and in assay [6] was “inactive” each time.
`O=c1c2c(c1=O)N(CCP(=O)(O)O)CCCN2`: the Potency entry in assay [1], in assay [2], in assay [3], in assay [4] and in assay [5] was “inactive” each time. Further, the activity change, negative = inhibition in assay [6] is 3.47% [at 114 µM].
`CCC(=O)O[C@]1(C(=O)COC(C)=O)CC[C@H]2[C@@H]3CCC4=CC(=O)CC[C@]4(C)[C@H]3[C@@H](O)C[C@@]21C`: the Potency result in assay [1], in assay [2], in assay [3], in assay [4] and in assay [5] was “inactive” throughout. Also, the activity change, negative = inhibition in assay [6] was -0.634%.

Values taken from PubChem BioAssay (NCATS).
